The values below come from PubChem BioAssay (NCATS).

The structures appear in SMILES notation. Where “and” joins values, the source holds several entries; their conditions need not be identical. Equal values may be shown once. Records with an inconclusive call do not appear. Calls of active or inactive are those of the source. Calls follow the shape of the dose curve; as a rule, active = well fitted cell-killing curve with a large enough effect; inconclusive = small, poorly fitted or top-dose-only effect; inactive = flat fitted curve, though single readings scatter.
% is scaled to controls: 0 for no effect and ±100 for the full control effect; potency is read from the fitted curve at half-maximal effect.

This test can be described thus: Cellular viability qHTS for adrenocortical cancer (ACC) cell line SW-13 (AID 1963989). Also: nearly all actives have a fitted effect of over 65% in size.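 As to activity (max response): cells grown in serum-free medium with ITS supplement.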 The settings on record: SW-13 ACC cells viability, CellTiter-Glo, 48 h; activity (max response): stronger effect = lower value. Put shortly: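 SW-13 cells in ITS-supplemented serum-free DMEM were plated overnight, then exposed for 48 h at 37C to compound titrations (up to 46 uM final). Viability was read by CellTiter-Glo luminescence; four-parameter logistic fits gave IC50 and efficacy.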
Background: qHTS replaces the single test concentration by a dilution series.
For `CC[C@]12C=CCN3CC[C@@]4(c5cc([C@@]6(C(=O)OC)CC7C[C@@H](C(C)(F)F)CN(Cc8c6[nH]c6ccccc86)C7)c(OC)cc5N(C)[C@H]4[C@@](O)(C(=O)OC)[C@@H]1OC(C)=O)[C@@H]32` (stereo not given in full), the Potency was 0.282 µM (active). Regarding `COC(=O)/C=C/C(=O)N(O)CCCCNCc1ccc(COC(=O)Nc2cccc3ccccc23)cc1`, the activity (max response) was -10.5% (inactive). Regarding `CC(=O)[C@@]1(O)CC[C@H]2[C@@H]3C[C@H](C)C4=CC(=O)C=C[C@]4(C)[C@@]3(F)[C@@H](O)C[C@@]21C`, the activity (max response) was 3.6% (inactive). `Cc1cc(C)c(S(=O)(=O)N(CCc2cccc(Br)c2)Cc2ccc(-c3cccc(S(C)(=O)=O)c3)cc2)c(C)c1`: the activity (max response) is -27.1% (inactive). Regarding `COc1cccc2c1c(O)c(C(=O)N(C)c1ccc(C(F)(F)F)cc1)c(=O)n2C`, the activity (max response) was -27.3% (inactive). Still for that read-out and setting: then `O=C(O)C1=CO[C@@H](O[C@@H]2O[C@H](CO)[C@@H](O)[C@H](O)[C@H]2O)[C@@H]2C(CO)=CC[C@H]12`, with 7.35% (inactive); and `COc1ccc(C(=O)C2CCN(CC(=O)N(Cc3nc4c(c(=O)[nH]3)COCC4)CC3CC3)CC2)cc1`, with 0.295% (inactive). For the compound `O=C(O)CCn1c2c(c3ccccc31)C[C@H](NS(=O)(=O)c1ccc(F)cc1)CC2`, the activity (max response) is -2.29% (inactive) and -2.36% (inactive). In the case of `O=C(Nc1ccc(OC(F)(F)Cl)cc1)c1cnc(N2CC[C@@H](O)C2)c(-c2ccn[nH]2)c1`, the Potency was 20 µM (active).

Take `[Cl][In]([Cl])[Cl]`: the Potency is 35.5 µM (active). In the case of `COc1cc(NS(=O)(=O)c2ccc(N)cc2)nc(C)n1`, the activity (max response) was 1.38% (inactive). As for `CO[C@@]12[C@H](COC(N)=O)C3=C(C(=O)C(C)=C(N)C3=O)N1C[C@@H]1N[C@@H]12`, the activity (max response) was 9.06% (inactive) and -27.8% (inactive). Still for that read-out and setting: then `C=C1CCC[C@]2(C)C=C3OC(=O)C(C)=C3C[C@@H]12`, with -6.22% (inactive). For `CCO[C@@H]1OC(=O)C[C@@H]1NC(=O)[C@@H]1CCCN1C(=O)[C@@H](NC(=O)c1ccc(N)c(Cl)c1)C(C)(C)C`, the activity (max response) is -11.3% (inactive). On to `Cc1ccc(/C=N/n2c(-c3ccccc3)csc2=S)cc1`, for which the activity (max response) is 8.75% (inactive). For `COC(=O)CCCCC(CCSS/C(CCO)=C(\C)N(C=O)Cc1cnc(C)nc1N)SC(C)=O` (stereo not given), the activity (max response) was 8.22% (inactive). Turning to `O=C1CC(c2ccc(Cl)cc2)CC(=O)N1`, the activity (max response) is 13.6% (inactive). Same read-out and setting: then `CN1C(=O)[C@@H](NC(=O)c2n[nH]c(Cc3ccccc3)n2)COc2ccccc21`, with 8.85% (inactive). As for `O=C(O)CCCC[C@@H]1SC[C@@H]2NC(=O)N[C@@H]21`, the activity (max response) was -0.523% (inactive). For `C[C@@H]1[C@H](O)[C@@H](C)/C=C/C=C/C=C/C=C/C=C/C=C/C=C/[C@H](O[C@@H]2O[C@H](C)[C@@H](O)[C@H](N)[C@@H]2O)C[C@@H]2O[C@](O)(C[C@@H](O)C[C@@H](O)[C@H](O)CC[C@@H](O)C[C@@H](O)CC(=O)O[C@H]1C)C[C@H](O)[C@H]2C(=O)O`, the activity (max response) was -9.6% (inactive).

Take `CC(C)N(CCC(=O)c1ccc2ccccc2c1)Cc1ccccc1`: the activity (max response) was -18.6% (inactive). Still for that read-out and setting: then `CCOC(=O)Oc1ccc(CCNC(=O)[C@H](CCSC)NC(C)=O)cc1OC(=O)OCC`, with 3.57% (inactive); and `C[N+](C)(C)CC[N+]1(C)Cc2c(Cl)c(Cl)c(Cl)c(Cl)c2C1`, with 6.09% (inactive). In the case of `O=C(Nc1cc(Oc2cc(F)c(NC(=O)C3(C(=O)Nc4ccc(F)cc4)CC3)cc2F)ccn1)C1CC1`, the activity (max response) is -9.83% (inactive).

`COc1ccc(CCN(C)CCCN2CCc3cc(OC)c(OC)cc3CC2=O)cc1OC`: the activity (max response) is 5.36% (inactive).
